Shown are actives, neighbours in structure and some others; about 1.2% of the full set was active somewhere.
IDH1 R132H inh – inhibitors of human mutant IDH1 R132H; Potency, µM (top dose mostly 76.6 µM), without a hit: top-dose activity change, negative = inhibition, actives largely listed as inhibitors; IDH1-R132H enzyme, NADPH consumption, diaphorase/resazurin fluorescence; O75874; 390,000 compounds, 0.093% hits; further: nearly all actives have a fitted effect of over 65% in size
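IDH1-R132H (0.5 ug/mL dispensed) in pH 7.5 Tris buffer was preincubated 30 min with compound, then given a substrate mix of 0.016 mM NADPH and 2 mM alpha-KG for 80 min at room temperature; remaining NADPH was read by diaphorase/resazurin fluorescence.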
GLS inhibitor – inhibitors of human glutaminase (GLS). 410,000 compounds, 0.21% hits. O94925. AID 624170. Potency, µM (top dose mostly 45.5 µM), for inactives: top-dose activity change, negative = inhibition, most hits filed as inhibitors. GLS enzymatic activity, qHTS titration
Target sequence (O94925 whole entry, looked up): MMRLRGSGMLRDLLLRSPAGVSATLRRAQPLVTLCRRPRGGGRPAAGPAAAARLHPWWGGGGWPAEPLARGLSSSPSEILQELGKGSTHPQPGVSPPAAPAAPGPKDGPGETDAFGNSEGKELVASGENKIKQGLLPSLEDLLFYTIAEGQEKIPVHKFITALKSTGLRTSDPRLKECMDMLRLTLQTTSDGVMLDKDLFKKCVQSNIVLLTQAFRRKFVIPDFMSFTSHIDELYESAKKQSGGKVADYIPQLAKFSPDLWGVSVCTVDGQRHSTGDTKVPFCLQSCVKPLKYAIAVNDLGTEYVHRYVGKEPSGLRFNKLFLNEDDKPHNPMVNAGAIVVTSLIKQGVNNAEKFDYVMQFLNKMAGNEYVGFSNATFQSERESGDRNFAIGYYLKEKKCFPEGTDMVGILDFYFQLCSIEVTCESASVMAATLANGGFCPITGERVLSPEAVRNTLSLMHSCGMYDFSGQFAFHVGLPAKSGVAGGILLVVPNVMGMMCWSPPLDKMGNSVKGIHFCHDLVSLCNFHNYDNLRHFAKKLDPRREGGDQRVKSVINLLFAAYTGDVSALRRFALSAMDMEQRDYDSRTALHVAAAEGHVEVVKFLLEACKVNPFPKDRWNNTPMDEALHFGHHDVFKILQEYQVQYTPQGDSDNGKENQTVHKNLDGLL
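hKGA in 45 mM KH2PO4 pH 8.2, 0.02% Tween-20 with pin-transferred compounds; 1 mM L-glutamine (stock) plus glutamate oxidase/HRP/Amplex Red coupling added. Fluorescence read initially and after 30 min at RT.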
TrxR1 substrate – substrates of rat thioredoxin reductase 1; O89049; purified TrxR1 substrate turnover, NADPH consumption readout; Potency, µM (titrated, usually from 114 µM), without a hit: at the top dose activity change, negative = substrate turnover; 390,000 compounds, 0.01% hits; AID 588456; further: nearly all actives have a fitted effect of over 50% in size
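Rat TrxR1, dispensed at 90 nM, was prereduced with 400 uM NADPH (final) for 5 min at ~22 deg C, then incubated with compound 15 min before 400 uM selenite. A first-read NADPH fluorescence drop versus no-compound background flagged substrates.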
rTrxR1 inhibitor – inhibitors of rat thioredoxin reductase 1; O89049; recombinant rTrxR1, NADPH fluorescence consumption, selenite substrate; Potency, µM (doses to about 114 µM), for the others: at the top dose activity change, negative = inhibition, actives largely listed as inhibitors; 390,000 compounds, 1% hits; AID 588453; further: nearly all actives have a fitted effect of over 65% in size
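Rat TrxR1 (90 nM in the dispensed reagent) was pre-reduced with 400 uM NADPH for 5 min at room temperature, then incubated with compound for 15 min. After 400 uM selenite was added, NADPH fluorescence (Ex 340/Em 450 nm) was followed for 8 min.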
Active calls of the source: *; u = inconclusive; x = no result given; [ ] = dose if it differs, or a comment. The call rests on the fitted dose curve; in most records, active means well fitted curve in the direction sought with a large enough effect; inconclusive means small, poorly fitted or top-dose-only effect, or another doubt; inactive means no such curve, though single readings can be large; an effect the other way counts as inactive or inconclusive. On the % scale 0 is the no-effect control and ±100 the full control effect; potency means the concentration at half of the fitted maximal effect.

SMILES	IDH1 R132H inh	GLS inhibitor	TrxR1 substrate	rTrxR1 inhibitor
CCOc1ccc(C2/C(=C(\O)c3ccc4c(c3)OCCO4)C(=O)C(=O)N2CCCN2CCOCC2)cc1OC (stereo not drawn)	0%	-12%	1%	50µM*
Cc1c(Cn2cnc3c(cnn3C(C)(C)C)c2=O)cccc1C(F)(F)F	x	x	-6%	7%
CCOC(=O)c1c(-c2ccc(C)o2)csc1NC(=O)CN1CCC(C(N)=O)CC1	16%	-10%	8%	-48%
CC(=O)N(C1=C(N)C(=O)c2ccccc2C1=O)C(C)C	13%	4%	3%	79µM*
COc1ccc2c(c1)-c1nc(NC(=O)c3cc(Cl)ccc3OC)sc1CC2	-2%	4%	33%	33%
O=C(Cc1ccc(Oc2ccccc2)cc1)NO	x	x	-3%	4%
CCOc1ccc(C(=O)CC(Sc2ccc(C)cc2)C(=O)O)cc1 (stereo not drawn)	11%	15%	-10%[57.1 µM]	22%[57.1 µM]
Cc1c(C)c2c(OCC(=O)NCc3ccccn3)cc3c(c2oc1=O)CCC(C)(C)O3	2%	19%	422%	89µM*
O=C(O)c1ccc2c(c1)[C@@H]1C=CC[C@@H]1[C@H](c1ccccn1)N2	5%	2.8µM*	-5%	4µM*
Clc1ccc(/C=C/c2ccnc3ccccc23)c(Cl)c1	x	x	-8%	u
CC(=O)O[C@H]1CC2(C)[C@@H](C[C@@H](O)[C@H]3[C@@]4(C)CC[C@@H](O)[C@@H](C)[C@@H]4CC[C@@]32C)C1=C(CCC=C(C)C)C(=O)O (stereo partly drawn)	x	x	6%[57.1 µM]	12%[57.1 µM]
COC(=O)C(=Cc1ccccc1[N+](=O)[O-])C(=O)OC	-8%	-2%	3%	56µM*
COc1cccc(C(C(=O)NC2CCCCC2)N(C(=O)c2ccco2)c2ccc(-n3cnnn3)c(C)c2)c1 (stereo not drawn)	-1%	1%	1%	-6%
CC/C=C1/N=C2C(=O)N(C)C(=O)N=C2N(C)N1	x	x	-20%	-20%
CCOC(=O)c1c(C)oc2nc(C)nc(N3CCN(c4ccccc4F)CC3)c12	-23%	3%	-5%	14%
CS/C(=C\[N+](=O)[O-])Nc1ccccc1	2%	11%	12%[57.1 µM]	1.3µM*
Cc1cc(C(=O)N/N=C/c2cc(Br)c(Br)o2)n[nH]1	6%	2%	-1%	35µM*
Cc1onc(-c2ccccc2)c1C(=O)N[C@@H]1C(=O)N2[C@@H](C(=O)O)C(C)(C)S[C@@H]12	x	-7%	x	x
COc1cccc(NC(=O)c2nc(S(C)(=O)=O)ncc2Cl)c1	0%	-2%	6%	8.9µM*
Cc1ccc(CNC(=O)c2ccc(CSCc3ccc(C)cc3)o2)cc1	-15%	-3%	-1%[57.1 µM]	4%[57.1 µM]
O=C(/C=C/c1ccco1)NCC1COc2ccccc2O1 (stereo not drawn)	7%	-8%	1%	16µM*
O=[N+]([O-])c1cc(Br)c(O)c(C=Nc2ccc(N3CCOCC3)cc2)c1	16%	20%	1%[57.1 µM]	1%[57.1 µM]
COC(=O)c1sccc1S(=O)(=O)N1CCN(c2ccccc2)CC1	2%	2%	1%[57.1 µM]	-8%[57.1 µM]
COc1ccc(-c2cc(C(=O)NC(C)c3ccccc3)c3cc(C(C)C)ccc3n2)cc1 (stereo not drawn)	7%	-2%	15%[57.1 µM]	24%[57.1 µM]
Cc1ccc(C(C(=O)NC2CCCC2)N(Cc2ccc3c(c2)OCO3)C(=O)Cc2cccs2)cc1 (stereo not drawn)	-5%	7%	-2%	-2%
SMILES	IDH1 R132H inh	GLS inhibitor	TrxR1 substrate	rTrxR1 inhibitor
CC[C@H]1OC(=O)[C@H](C)C(=O)[C@H](C)[C@@H](OC2O[C@H](C)C[C@H](N(C)C)[C@@H]2O)[C@@](C)(OC)C[C@@H](C)C(=O)[C@@H](C)C2N(CCCCn3cnc(-c4cccnc4)c3)C(=O)O[C@@]21C (stereo partly drawn)	x	13%	x	x
Cc1[nH]c2ccccc2c1C(C[N+](=O)[O-])c1ccco1 (stereo not drawn)	-1%	6%	2%	13µM*
O=C(CSc1ccc(-c2ccco2)nn1)NCc1ccc(F)cc1	1%	-4%	7%	50µM*
Cc1ccnc(NC(c2ccccc2F)c2ccc3cccnc3c2O)c1 (stereo not drawn)	-10%	9%	-2%	u
O=c1sc(/C=N/Nc2ccccc2)c(Cl)n1Cc1ccccc1	6%	-3%	7%[57.1 µM]	13µM*
CCC1=NN2C(=N)/C(=C\c3ccc(SCc4ccco4)o3)C(=O)N=C2S1	6%	20%	-17%	-29%
CC(C)C[C@@H](CNCC(=O)[C@H](Cc1c[nH]c2ccccc12)NC(=O)c1[nH]cnc1C(=O)N[C@@H](C)CN)NC(=O)c1nc[nH]c1C(=O)N[C@@H](CC(=O)O)C(=O)O	-4%	10µM*	-5%	-9%

High-throughput results from PubChem.
